Measurements from ChEMBL document CHEMBL3988442, “University of Dundee, Small-Polar-MMV Screening Library” (2021).
For some assays here: Entries with a potency or affinity are not part of this list.

What was measured:
Set-up in all cases: scale not given: direction of the effect not stated beside the values
[1] = molecular target: Protein translocase subunit SecA (Escherichia coli (strain K12)) (UniProt P10408); experiment: Assay to Identify E. coli SecA ATPase Inhibitors; type: functional; conditions: 30 µM
Sequence of Protein translocase subunit SecA (Escherichia coli (strain K12)) (P10408 whole entry): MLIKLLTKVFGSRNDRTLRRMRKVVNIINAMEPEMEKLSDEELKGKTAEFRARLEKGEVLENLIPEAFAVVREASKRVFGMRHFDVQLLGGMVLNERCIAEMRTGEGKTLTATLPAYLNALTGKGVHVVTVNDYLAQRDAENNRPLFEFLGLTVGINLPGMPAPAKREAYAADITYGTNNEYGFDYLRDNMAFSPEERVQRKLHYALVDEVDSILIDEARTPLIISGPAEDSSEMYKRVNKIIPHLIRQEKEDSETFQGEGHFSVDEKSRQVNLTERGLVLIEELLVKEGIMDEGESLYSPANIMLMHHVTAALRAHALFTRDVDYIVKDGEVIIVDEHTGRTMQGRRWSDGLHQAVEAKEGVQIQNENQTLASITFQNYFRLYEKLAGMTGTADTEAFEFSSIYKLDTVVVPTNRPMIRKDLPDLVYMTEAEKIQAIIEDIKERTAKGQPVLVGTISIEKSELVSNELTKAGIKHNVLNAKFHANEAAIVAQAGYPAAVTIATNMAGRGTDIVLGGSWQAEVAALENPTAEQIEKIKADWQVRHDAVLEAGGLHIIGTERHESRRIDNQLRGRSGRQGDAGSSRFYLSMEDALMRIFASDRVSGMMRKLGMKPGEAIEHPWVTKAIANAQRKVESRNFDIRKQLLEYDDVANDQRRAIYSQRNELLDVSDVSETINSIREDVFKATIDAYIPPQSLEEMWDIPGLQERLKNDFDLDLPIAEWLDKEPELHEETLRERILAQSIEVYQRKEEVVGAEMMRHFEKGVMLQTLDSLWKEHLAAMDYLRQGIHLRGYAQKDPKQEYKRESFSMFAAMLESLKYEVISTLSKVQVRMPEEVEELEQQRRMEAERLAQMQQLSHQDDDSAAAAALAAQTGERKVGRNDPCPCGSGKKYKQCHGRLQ

[2] = molecular target: T1, Ubiquitin-activating enzyme e1, putative (Leishmania donovani (strain BPK282A1)) (UniProt E9BSI1); experiment: Leishmania donovani Ubiquitin Activating Enzyme (LdE1); type: functional; conditions: 30 µM
T1 sequence (whole entry): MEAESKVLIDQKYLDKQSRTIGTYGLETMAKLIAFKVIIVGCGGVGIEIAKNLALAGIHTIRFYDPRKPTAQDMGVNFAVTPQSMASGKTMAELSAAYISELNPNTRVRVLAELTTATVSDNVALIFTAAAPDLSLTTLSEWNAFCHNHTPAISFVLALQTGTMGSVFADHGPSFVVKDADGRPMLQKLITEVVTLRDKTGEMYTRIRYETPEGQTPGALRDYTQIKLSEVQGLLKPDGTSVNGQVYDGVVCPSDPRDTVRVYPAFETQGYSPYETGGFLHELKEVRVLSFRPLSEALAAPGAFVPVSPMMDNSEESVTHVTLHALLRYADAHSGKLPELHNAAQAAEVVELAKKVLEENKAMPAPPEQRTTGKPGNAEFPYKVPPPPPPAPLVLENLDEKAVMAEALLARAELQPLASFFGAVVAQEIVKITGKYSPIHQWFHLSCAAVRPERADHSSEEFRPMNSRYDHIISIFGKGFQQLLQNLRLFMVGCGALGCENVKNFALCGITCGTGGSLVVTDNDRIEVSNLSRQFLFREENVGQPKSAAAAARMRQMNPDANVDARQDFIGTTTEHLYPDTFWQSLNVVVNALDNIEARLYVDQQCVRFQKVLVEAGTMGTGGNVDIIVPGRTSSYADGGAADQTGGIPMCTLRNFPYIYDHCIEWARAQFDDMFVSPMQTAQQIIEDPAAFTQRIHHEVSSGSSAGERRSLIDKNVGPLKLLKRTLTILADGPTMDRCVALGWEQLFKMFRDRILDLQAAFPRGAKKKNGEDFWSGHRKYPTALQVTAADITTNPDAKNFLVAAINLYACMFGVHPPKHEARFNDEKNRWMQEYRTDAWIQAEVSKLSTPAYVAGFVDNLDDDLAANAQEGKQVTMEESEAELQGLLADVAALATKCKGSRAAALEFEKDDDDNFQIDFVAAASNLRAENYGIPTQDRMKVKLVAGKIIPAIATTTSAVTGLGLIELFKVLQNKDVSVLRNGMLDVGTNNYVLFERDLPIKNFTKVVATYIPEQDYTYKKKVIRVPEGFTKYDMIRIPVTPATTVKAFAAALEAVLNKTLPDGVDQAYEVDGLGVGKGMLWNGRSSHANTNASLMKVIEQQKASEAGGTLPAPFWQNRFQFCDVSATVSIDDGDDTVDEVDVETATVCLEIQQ

[3] = molecular target: AMP-activated protein kinase, AMPK (Homo sapiens) (UniProt P54646+O43741+P54619+Q9UGJ0+Q9Y478+Q13131+Q9UGI9); experiment: AMP-dependent Kinase enzyme assay. An in vitro enzyme assay that detects ADP turnover that is directly proportional to AMPK activity. This uses naive AMPK that is activated during the assay with MK-8722; type: functional; conditions: 30 µM
[4] = molecular target: Sialic acid-binding Ig-like lectin 9 (Homo sapiens) (UniProt Q9Y336); experiment: Hs-Siglec9 ALPHAscreen SOP 20170721; conditions: 10 µM
Sequence of Sialic acid-binding Ig-like lectin 9 (Homo sapiens) (Q9Y336 whole entry): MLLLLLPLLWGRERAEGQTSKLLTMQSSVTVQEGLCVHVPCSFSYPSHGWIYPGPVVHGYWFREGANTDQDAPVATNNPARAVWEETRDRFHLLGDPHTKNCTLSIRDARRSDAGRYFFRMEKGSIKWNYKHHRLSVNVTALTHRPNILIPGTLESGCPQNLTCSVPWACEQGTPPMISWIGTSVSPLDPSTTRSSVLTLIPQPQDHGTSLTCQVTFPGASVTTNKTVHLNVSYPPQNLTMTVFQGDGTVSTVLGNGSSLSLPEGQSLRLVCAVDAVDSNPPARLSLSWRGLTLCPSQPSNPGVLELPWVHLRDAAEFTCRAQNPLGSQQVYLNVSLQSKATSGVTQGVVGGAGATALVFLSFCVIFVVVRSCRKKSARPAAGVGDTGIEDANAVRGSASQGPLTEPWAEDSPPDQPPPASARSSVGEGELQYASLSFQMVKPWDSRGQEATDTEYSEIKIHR

Trypanosoma cruzi = experiment: Trypanosoma cruzi phosphomannomutase and mannose-1-phosphate guanylyltransferase assay; type: functional; conditions: 10 µM
[5] = molecular target: T2, Arginase-2, mitochondrial (Homo sapiens) (UniProt P78540); experiment: in vitro enzyme assay to detect the production of urea directly proportional to the activity of Arginase II; type: functional; conditions: 33.3 µM; note: in the data most compounds retested in dose-response had high values
T2 sequence (whole entry): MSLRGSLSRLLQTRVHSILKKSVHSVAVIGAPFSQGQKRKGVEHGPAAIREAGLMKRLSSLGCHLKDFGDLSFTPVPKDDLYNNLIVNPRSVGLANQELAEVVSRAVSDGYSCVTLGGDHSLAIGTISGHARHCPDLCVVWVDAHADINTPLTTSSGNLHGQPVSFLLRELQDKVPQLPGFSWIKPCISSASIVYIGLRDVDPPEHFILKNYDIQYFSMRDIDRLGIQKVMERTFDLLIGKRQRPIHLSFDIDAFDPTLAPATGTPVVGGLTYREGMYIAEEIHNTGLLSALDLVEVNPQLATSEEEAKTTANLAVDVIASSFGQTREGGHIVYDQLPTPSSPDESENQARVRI

[6] = molecular target: T3, Proteasome subunit beta (Trypanosoma cruzi) (UniProt O96673); experiment: Trypanosoma cruzi proteasome chymotrypsin-like activity (TcProtChymo) assay.; note: in the data most compounds retested in dose-response had high values; type: functional; conditions: 9.37 µM
T3 sequence (whole entry): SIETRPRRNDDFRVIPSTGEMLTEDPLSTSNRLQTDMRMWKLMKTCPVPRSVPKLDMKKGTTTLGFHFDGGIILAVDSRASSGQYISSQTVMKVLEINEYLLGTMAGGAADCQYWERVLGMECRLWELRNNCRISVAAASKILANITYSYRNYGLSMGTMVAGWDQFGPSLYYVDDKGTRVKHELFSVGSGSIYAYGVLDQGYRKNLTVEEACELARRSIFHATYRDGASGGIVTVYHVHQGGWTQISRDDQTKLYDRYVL

Homo sapiens = species on record: Homo sapiens; experiment: To identify inhibition of the IFN signalling (Jak-Stat) pathway via expression of an eGFP reporter gene under the control of an IFN-stimulated response element (ISRE) containing MxA promoter.; type: functional; conditions: 30 µM
[7] = molecular target: T4, Tyrosyl-tRNA synthetase, putative (Trypanosoma cruzi (strain CL Brener)) (UniProt Q4DSP6); experiment: Trypanosoma cruzi tyrosyl tRNA synthetase (TcYRS) _High Tyrosine SOP; type: functional; conditions: 30 µM; note: in the data most compounds retested in dose-response had high values
T4 sequence (whole entry): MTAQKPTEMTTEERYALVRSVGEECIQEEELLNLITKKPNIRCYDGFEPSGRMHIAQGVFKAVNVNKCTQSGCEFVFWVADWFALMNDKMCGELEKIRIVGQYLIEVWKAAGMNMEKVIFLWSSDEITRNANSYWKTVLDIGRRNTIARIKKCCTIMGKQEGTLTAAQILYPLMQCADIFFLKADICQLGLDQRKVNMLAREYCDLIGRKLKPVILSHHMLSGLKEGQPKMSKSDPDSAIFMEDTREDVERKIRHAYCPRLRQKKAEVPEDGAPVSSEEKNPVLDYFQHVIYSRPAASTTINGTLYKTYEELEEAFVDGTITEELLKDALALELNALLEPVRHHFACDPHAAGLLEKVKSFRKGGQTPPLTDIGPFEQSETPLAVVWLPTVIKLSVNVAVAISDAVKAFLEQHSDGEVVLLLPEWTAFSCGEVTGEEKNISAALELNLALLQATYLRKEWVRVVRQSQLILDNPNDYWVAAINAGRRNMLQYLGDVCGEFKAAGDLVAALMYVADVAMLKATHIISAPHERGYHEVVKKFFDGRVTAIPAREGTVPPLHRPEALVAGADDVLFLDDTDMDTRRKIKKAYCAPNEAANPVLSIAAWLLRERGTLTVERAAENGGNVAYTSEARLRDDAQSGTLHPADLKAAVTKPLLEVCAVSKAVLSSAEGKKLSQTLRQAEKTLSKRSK

[8] = molecular target: T4, Tyrosyl-tRNA synthetase, putative (Trypanosoma cruzi (strain CL Brener)); experiment: Trypanosoma cruzi tyrosyl tRNA synthetase (TcYRS) SOP; type: functional; conditions: 30 µM
[9] = molecular target: Chromo domain-containing protein 1 (Saccharomyces cerevisiae (strain ATCC 204508 / S288c) (Baker's yeast)) (UniProt P32657); experiment: ScCHD-1 Enzyme Inhibition Assay; type: functional; conditions: 30 µM; note: in the data most compounds retested in dose-response had high values
Sequence of Chromo domain-containing protein 1 (Saccharomyces cerevisiae (strain ATCC 204508 / S288c) (Baker's yeast)) (P32657 whole entry, the tested form may be a part): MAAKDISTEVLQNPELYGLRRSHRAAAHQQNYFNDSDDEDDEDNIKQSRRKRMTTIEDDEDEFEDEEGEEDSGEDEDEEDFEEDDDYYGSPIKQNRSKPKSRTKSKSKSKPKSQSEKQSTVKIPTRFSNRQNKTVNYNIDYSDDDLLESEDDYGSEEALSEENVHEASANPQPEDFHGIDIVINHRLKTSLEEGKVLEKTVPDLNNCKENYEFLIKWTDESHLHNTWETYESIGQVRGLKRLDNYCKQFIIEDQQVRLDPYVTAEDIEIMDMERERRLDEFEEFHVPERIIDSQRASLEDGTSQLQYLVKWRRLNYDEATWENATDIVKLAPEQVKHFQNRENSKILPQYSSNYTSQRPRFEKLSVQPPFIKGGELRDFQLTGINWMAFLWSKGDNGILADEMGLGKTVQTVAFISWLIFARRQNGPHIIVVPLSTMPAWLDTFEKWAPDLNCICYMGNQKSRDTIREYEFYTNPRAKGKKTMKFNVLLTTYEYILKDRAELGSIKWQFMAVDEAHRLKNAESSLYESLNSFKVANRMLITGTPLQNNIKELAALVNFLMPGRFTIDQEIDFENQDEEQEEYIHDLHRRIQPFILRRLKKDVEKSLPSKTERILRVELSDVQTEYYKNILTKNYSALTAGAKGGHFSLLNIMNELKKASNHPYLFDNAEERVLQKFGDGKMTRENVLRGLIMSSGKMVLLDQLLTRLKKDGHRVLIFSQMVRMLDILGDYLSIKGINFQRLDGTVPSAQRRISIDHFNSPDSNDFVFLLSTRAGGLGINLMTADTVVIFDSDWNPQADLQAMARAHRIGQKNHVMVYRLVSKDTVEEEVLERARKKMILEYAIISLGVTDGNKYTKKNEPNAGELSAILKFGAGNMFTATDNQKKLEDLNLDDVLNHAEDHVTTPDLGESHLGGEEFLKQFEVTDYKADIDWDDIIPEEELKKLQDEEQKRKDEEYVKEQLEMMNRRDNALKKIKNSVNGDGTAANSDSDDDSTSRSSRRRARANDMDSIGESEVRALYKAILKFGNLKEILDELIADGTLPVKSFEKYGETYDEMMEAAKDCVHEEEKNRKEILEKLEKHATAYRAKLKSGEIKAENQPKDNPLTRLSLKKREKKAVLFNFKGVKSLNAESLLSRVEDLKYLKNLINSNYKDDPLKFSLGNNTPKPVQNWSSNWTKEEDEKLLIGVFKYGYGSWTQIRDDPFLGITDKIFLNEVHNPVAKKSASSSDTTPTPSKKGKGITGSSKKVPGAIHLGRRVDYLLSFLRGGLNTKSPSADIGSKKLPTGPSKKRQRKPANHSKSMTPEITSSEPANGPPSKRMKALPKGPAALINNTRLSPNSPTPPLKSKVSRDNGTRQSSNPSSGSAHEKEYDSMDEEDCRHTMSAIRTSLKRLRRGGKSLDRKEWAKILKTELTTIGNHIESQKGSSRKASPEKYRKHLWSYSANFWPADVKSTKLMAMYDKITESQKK

| SMILES | Percent Effect [1] | Percent Effect [2] | Percent Effect [3] | Percent Effect [4] | Percent Effect (Trypanosoma cruzi) | Percent Effect [5] | Percent Effect [6] | Percent Effect (Homo sapiens) | Percent Effect [7] | Percent Effect [8] | Percent Effect [9] |
| --- | --- | --- | --- | --- | --- | --- | --- | --- | --- | --- | --- |
| CN(Cc1ccsc1)C(=O)Nc1ccc(S(C)(=O)=O)nc1 | -2.7% | 22.8% | -11.6% | -5.34% | 4.63% | -3.04% | 10.6% | 5.01% | 9.36% | 24.1% | -6.57% |
| Cc1nccc(N2CCC(=O)N(Cc3ccc(F)cc3)C(C(C)C)C2)n1 (configuration not stated) | -2.94% | 1.39% | 1.69% | -1.4% | -1.07% | -0.883% | 4.56% | -6.54% | 0% | 2.56% | 1.68% |
| Cc1cnn(CC2CCCCN2Cc2nnc(C3CC3)n2C)c1 (configuration not stated) | -1.18% | -1.27% | 5% | -0.259% | 5.85% | 0.215% | 8.75% | -10.1% | 3.12% | 5.06% | -2.78% |
| CCS(=O)(=O)N(C)C1CCN(C(=O)c2cccc(Cl)c2)CC1 | -3.98% | 16.2% | -9.5% | 1.05% | 4.3% | 11.2% | 9.38% | -0.31% | 6.93% | 11% | -6.5% |
| CNC(=O)N1CCc2cc(C(=O)N(C)C)c(NCC3CC3)nc2CC1 | -4.82% | 8.11% | -2.71% | 2.07% | -4.4% | -0.248% | 10.7% | 18.6% | 6.45% | 16.1% | -1.72% |
| Cn1ncc2c1NC(=O)CC2c1ccccc1Cl (configuration not stated) | -6.92% | 10.5% | 5.36% | 7.02% | 3.6% | -5.92% | 6.62% | 16.4% | 1.06% | 5.2% | -0.659% |
| CN1CCOC(CNCc2coc(-c3cccs3)n2)C1 (configuration not stated) | -2.66% | 22.8% | -18.2% | -13.1% | 5.38% | 3.42% | 8.27% | 12.8% | 8.37% | 21.5% | -14.2% |
| CN(Cc1cncnc1)Cc1cn2c(n1)CN(C1CCOC1)CC2 (configuration not stated) | -2.37% | 5.33% | -0.62% | 5.52% | -2.51% | -21.7% | 8.38% | 8.32% | 5.21% | 12.5% | -5.82% |
| CCCS(=O)(=O)N1CCC2(CC1)CN(c1ccccn1)CCO2 | -4.44% | 4% | -4.84% | -5.06% | -11% | -11.8% | 11.8% | -5.14% | 0% | -2.56% | -7.42% |
| Cc1nc(CN(Cc2cccs2)C2CCS(=O)(=O)C2)oc1C (configuration not stated) | -3.68% | 15.8% | -1.59% | 1.17% | -3.27% | 2.16% | 6.85% | -8.22% | 5.42% | 23.5% | 1.43% |
| COC(=O)C1CCN(c2cncc(-n3nc(C)cc3C)n2)CC1 | -4% | 0% | 4.1% | 5.66% | -7.03% | 4.17% | 15.6% | 12.6% | 3.96% | 3.66% | -8.43% |
| COCCNC(=O)Nc1ccc(-n2cncn2)c(F)c1 | -6.54% | 0% | -12.8% | 0.712% | -4.7% | 0% | 4.51% | 28.2% | 2.45% | 0% | -7.16% |
| c1cnnc(NCC2CN(CCN3CCCCC3)CCO2)c1 (configuration not stated) | -2.02% | -7.79% | 5.05% | 6.18% | 9.74% | -3.56% | 1.01% | -18.9% | 0.971% | 7.32% | -2.7% |
| CN(CCC(F)(F)F)C(=O)[C@H]1CSCN1C(=O)OC(C)(C)C | -4.76% | 0% | 3.13% | 1.23% | 8.03% | 0% | 1.77% | -11.9% | 1.07% | 2.5% | -1.07% |
| Cc1cnc(CN2CCC(N(C)Cc3nnc(C4CC4)n3C)C2)cn1 (configuration not stated) | -4.85% | 0% | 1.39% | -3.06% | -0.0978% | 2.73% | 8.67% | -19.5% | 6.45% | 8.64% | -2.52% |
| CC(=O)NCc1ccc(C(=O)N2CCCCC2Cn2cccn2)o1 (configuration not stated) | -1.39% | 27% | -1.91% | -5% | 4.18% | -5.36% | 14.4% | 17.1% | 1.98% | 18.3% | -6.26% |
| c1coc(-c2noc(CN3CCCC(Cn4cncn4)C3)n2)c1 (configuration not stated) | -6.64% | 7.59% | -3.53% | 4.26% | 6.14% | -3.04% | 2.05% | 3.63% | -1.48% | 11.4% | -5.56% |
| COCCO[C@H]1CCN(C(=O)c2ccno2)[C@H]1Cc1cnn(C)c1 | -1.65% | -2.7% | -2.17% | -4.71% | -2.54% | 1.67% | 2.79% | -28.8% | 4.95% | -3.66% | 1.61% |
| O=C(N[C@@H]1CN(Cc2cccs2)[C@@H]2CCCO[C@@H]21)C1CC1 | 2.58% | 8% | 2.54% | 23.2% | -7.34% | -53.6% | 13.3% | 1.32% | 2.08% | 20% | -6.29% |
| NC(=O)NCC(=O)N1C[C@H]2CC[C@@H]1CN(Cc1ccccc1)C2 | -4.49% | 5.48% | 6.44% | -9.32% | -0.979% | -6.82% | 11.4% | -13.6% | 6.45% | 7.5% | -5.72% |
| O=C(C1CCOCC1)N1C[C@@H]2C[C@@H](c3nc(C4CC4)cs3)O[C@@H]2C1 | 0.171% | 16.4% | -11.2% | 8.5% | 3.57% | -11.6% | 13.8% | 1.09% | 11.5% | 21% | 0.447% |
| CC(C(=O)N1CCc2ccccc2C1)n1cc(Br)cn1 (configuration not stated) | -0.393% | 0% | -6.91% | 6.63% | 4.42% | -6.9% | 7.82% | 19.8% | 4.3% | 13.6% | -3.62% |
